Hit rate of the full screen: of about 190,000 compounds, about 1,300 (0.68%) were called active. No stated cut-off is given here; in the data, active means inhibition above about 50%; inactive means the rest. The entries come from a sample that favours actives as a whole.
The molecules below were run against Mannose-6-phosphate isomerase (Homo sapiens) (UniProt P34949) (assay: MPI inhibition at elevated mannose 6-phosphate – biochemical, fluorescence intensity, high mannose 6-phosphate, primary screen (AID 1220)). Conditions: recombinant PMI enzyme, coupled fluorescence intensity; at 20 µM; stronger effect = higher value.
Sequence of Mannose-6-phosphate isomerase (Homo sapiens) (P34949 whole entry, looked up): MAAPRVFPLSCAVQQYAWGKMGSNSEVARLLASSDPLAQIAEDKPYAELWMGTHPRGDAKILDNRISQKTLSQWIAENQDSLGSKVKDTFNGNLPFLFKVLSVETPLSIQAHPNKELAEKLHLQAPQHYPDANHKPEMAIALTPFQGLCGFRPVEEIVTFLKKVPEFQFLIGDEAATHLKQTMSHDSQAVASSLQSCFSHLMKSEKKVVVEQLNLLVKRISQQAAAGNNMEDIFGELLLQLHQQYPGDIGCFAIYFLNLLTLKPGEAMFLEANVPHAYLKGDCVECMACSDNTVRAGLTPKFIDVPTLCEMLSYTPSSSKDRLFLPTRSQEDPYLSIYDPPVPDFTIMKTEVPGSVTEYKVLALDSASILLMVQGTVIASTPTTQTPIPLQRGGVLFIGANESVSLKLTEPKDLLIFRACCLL

Structure (SMILES) | inhibition
O=C1C(Cl)=C(NCCN2CCCCC2)C(=O)c2ccccc21 | 54.3% (active)
O=C(NCc1ccccc1)Nc1cccn(Cc2c(F)cccc2Cl)c1=O | 53.7% (active)
O=S(=O)(NCCNc1ncc(C(F)(F)F)cc1Cl)C(F)(F)F | 6.3% (inactive)
N#Cc1cc2c(nc1SC1CC(=O)N(c3ccccc3)C1=O)CCC2 (stereo not given) | 35.2% (inactive)
Cc1cc(C)nc(NS(=O)(=O)c2ccc(NC(=O)CN3C(=O)C4CC=CCC4C3=O)cc2)n1 (stereo not given) | -7.4% (inactive)
COC(=O)C1=C(C(=O)OC)SC(=C2C(=S)C(C)(C)N(C(=O)CC(C)C)c3ccccc32)S1 | 33% (inactive)
O=C(C/C=N/OCc1c(Cl)cccc1Cl)c1cnc(-c2ccccc2)s1 | 14.6% (inactive)
O=C1C=C(Nc2ccccc2O)c2ccccc2C1=O | 62.6% (active)
COCCNC(=S)Nc1ccc2nc(N3CCCC3)cc(C)c2c1 | 12.4% (inactive)
Cc1ccc(/C=N/NC(=O)c2nnn(-c3nonc3N)c2CSc2ccc(Cl)cc2)cc1 | -7% (inactive)
CNC(=O)NC(=O)C(C)OC(=O)CCCSc1nc2ccccc2s1 (stereo not given) | 4.7% (inactive)
COc1cc(N=c2ssnc2Cl)cc(OC)c1 | 27.3% (inactive)
Cc1cccc(NC(=O)c2ccoc2C)n1 | 9.2% (inactive)
O=C(NC(=S)N1CCN(Cc2ccccc2)CC1)c1cccnc1 | 58.4% (active)
COc1cccc2c(=O)c3cccc(N)c3[nH]c12 | 65.6% (active)
CC(C)c1onc(C(=O)NCc2cccs2)c1[N+](=O)[O-] | -6.7% (inactive)
O=c1[nH]c2ccccc2c(O)c1-c1cc2ccccc2oc1=O | -2.4% (inactive)
CCOc1ccc(C(NC(=O)/C=C/c2ccco2)c2ccc(OC)c(OC)c2)cc1 (stereo not given) | 10.3% (inactive)

Structure (SMILES) | inhibition
CSc1ccc(/C=N/NC(=O)CN2CCN(Cc3ccccc3Cl)CC2)cc1 | 0.4% (inactive)
COCc1cc([C@@H]2C[C@H]3CN(c4ccccc4)C(=O)[C@]34CCCN24)ccc1OC | 13.6% (inactive)
COc1ccc(N2C(=O)C(Cl)=C(N(CCO)Cc3ccccc3)C2=O)cc1 | 3.2% (inactive)
O=C(/C=C/c1ccccc1)NC1CCS(=O)(=O)C1 (stereo not given) | -10.3% (inactive)
COc1ccc(C2C(C#N)=C(N)OC3=C2C(=O)CCC3)cc1OC (stereo not given) | -4% (inactive)
Cc1cc(C)cc(NC(=S)NCC2CCN(C(C)c3ccccc3)C2)c1 (stereo not given) | -1.3% (inactive)
COc1ccc(C2=NOC(C(=O)NC3CCCCC3)C2)cc1OC (stereo not given) | 11.9% (inactive)
C=CCNC(=S)Nc1cccc2ccccc12 | 14.3% (inactive)
Cc1ccc(/C(C#N)=C\c2ccc(N3CCOCC3)o2)cc1 | 14.1% (inactive)
CC1(c2ccccc2)CC2CC(c3ccccc3)N1O2 (stereo not given) | -7.9% (inactive)
CC(C)c1ccc(/C=N/Nc2cc(N3CCOCC3)nc(N3CCOCC3)n2)cc1 | 68.6% (active)
N#CCC(=O)N/N=C/c1ccc(OC2CSC2)cc1 | 6.6% (inactive)
CCCCNC(=O)CCC(=O)Nc1ccc2nc(N3CCN(C)CC3)cc(C)c2c1 | 12% (inactive)
CCN(CC)c1ccc(/C=N/N=C(N)N)c(O)c1 | 64% (active)
O=c1c2c(-c3ccc([N+](=O)[O-])cc3)csc2nc2n1CCC2 | 28.9% (inactive)
CN1CCN(/C=C2\SC(=S)NC2=O)CC1 | -4.7% (inactive)
O=C(NCC(=O)N1CCCC1)c1cccs1 | 2% (inactive)

Reference: PubChem BioAssay AID1220 (Sanford-Burnham Center for Chemical Genomics, 2008)
